This passage reports binding signal results from paper PMC7862700, “An all-to-all approach to the identification of sequence-specific readers for epigenetic DNA modifications on cytosine”.

What all share (assay): DAPPL (digital affinity profiling via proximity ligation, sequencing); 10 mM Tris-HCl pH 7.5, 50 mM NaCl, 1 mM DTT, 4% glycerol, room temperature, 30 min; GST-TFs on glutathione beads, 16-mer random dsDNA library, 0.1% formaldehyde crosslink after washing; high values mean tight binding
The target in one test is T1, FLI1 (Homo sapiens, UniProt Q01543 1-452).
T1 sequence: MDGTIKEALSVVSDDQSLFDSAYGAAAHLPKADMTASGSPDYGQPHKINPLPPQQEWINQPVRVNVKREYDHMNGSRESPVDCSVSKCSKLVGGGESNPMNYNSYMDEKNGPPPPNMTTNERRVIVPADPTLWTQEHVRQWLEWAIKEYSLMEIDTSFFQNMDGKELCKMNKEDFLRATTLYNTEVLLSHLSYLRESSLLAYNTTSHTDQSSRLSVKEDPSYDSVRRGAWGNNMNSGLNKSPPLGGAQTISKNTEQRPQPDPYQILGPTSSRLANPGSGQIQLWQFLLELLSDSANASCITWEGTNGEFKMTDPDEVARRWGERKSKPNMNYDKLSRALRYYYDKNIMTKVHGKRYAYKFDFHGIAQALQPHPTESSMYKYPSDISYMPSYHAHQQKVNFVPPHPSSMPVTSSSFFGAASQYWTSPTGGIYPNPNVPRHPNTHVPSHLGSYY
As to conditions: protein: recombinant; tags: N-terminal GST; dsDNA, one strand shown. The method in brief:
(§1)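 Beads coated with glutathione captured GST-fused human transcription factors that had been expressed in yeast, and the factors were then given DNA barcodes and pooled with a tag-only sample. The pools were incubated with 200 nmole of a random double-stranded 16-mer DNA library in Tris/NaCl/DTT/glycerol buffer for 30 min at room temperature, washed, crosslinked with 0.1% formaldehyde and proximity-ligated with BsaI/T4 ligase at 37 °C for 1 h. PCR amplification and Illumina NextSeq500 sequencing came last. Binding signal is each hexamer's read frequency for a factor divided by its frequency for the tag-only sample.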

A further test concerns the target T2, ELK1 (Homo sapiens, UniProt P19419 1-428).
T2 sequence: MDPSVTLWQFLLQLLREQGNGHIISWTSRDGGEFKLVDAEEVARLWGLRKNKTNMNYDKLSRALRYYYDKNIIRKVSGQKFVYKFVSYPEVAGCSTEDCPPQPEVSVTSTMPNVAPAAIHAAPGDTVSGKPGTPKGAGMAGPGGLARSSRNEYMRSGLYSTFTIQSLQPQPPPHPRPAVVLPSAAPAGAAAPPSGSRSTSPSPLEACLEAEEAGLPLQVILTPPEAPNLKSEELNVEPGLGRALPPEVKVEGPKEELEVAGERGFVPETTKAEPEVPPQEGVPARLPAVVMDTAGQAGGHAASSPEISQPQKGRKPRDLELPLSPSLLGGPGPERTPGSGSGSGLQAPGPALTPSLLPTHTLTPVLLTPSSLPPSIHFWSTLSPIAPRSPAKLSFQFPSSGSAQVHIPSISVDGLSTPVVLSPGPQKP
As to conditions: protein: recombinant; tags: N-terminal GST; dsDNA, one strand shown. The method in brief: as §1

The target of a further test is T3, GABPA (Homo sapiens, UniProt Q06546 1-454).
T3 sequence: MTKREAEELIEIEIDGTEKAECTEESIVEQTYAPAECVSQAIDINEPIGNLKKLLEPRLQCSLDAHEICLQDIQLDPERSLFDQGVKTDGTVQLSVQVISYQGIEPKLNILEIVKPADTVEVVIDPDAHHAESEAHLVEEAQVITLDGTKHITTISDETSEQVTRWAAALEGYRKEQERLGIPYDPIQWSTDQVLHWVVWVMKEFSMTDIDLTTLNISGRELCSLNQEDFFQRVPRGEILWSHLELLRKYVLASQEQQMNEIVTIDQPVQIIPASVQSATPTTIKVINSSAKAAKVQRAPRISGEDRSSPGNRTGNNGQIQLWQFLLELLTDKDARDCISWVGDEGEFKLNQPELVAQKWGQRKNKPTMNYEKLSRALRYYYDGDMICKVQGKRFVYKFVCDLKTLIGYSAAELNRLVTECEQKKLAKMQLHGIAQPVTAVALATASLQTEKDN
Conditions: protein: recombinant; tags: N-terminal GST; dsDNA, one strand shown. The method in brief:
as §1

The target in another test is T4, ERG (Homo sapiens, UniProt P11308 1-479).
T4 sequence: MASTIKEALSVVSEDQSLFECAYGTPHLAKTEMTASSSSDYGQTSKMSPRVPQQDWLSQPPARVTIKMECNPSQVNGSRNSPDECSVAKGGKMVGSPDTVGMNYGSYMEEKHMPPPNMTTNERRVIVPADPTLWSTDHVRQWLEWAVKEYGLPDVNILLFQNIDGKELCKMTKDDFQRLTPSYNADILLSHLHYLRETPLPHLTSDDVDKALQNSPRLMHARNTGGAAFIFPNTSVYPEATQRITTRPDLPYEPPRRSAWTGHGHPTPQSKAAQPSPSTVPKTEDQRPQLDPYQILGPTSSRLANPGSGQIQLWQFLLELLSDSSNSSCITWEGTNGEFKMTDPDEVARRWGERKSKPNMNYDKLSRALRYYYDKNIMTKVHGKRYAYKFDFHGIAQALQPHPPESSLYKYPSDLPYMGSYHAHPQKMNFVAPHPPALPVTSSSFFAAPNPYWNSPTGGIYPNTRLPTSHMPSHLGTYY
As to conditions: protein: recombinant; tags: N-terminal GST; dsDNA, one strand shown. The method in brief:
as §1

For the next test, the target named is ELF1 (Homo sapiens, UniProt P32519 1-619). As to conditions: protein: recombinant; tags: N-terminal GST; dsDNA, one strand shown. The method in brief: as §1
ELF1, sequence (P32519 whole entry): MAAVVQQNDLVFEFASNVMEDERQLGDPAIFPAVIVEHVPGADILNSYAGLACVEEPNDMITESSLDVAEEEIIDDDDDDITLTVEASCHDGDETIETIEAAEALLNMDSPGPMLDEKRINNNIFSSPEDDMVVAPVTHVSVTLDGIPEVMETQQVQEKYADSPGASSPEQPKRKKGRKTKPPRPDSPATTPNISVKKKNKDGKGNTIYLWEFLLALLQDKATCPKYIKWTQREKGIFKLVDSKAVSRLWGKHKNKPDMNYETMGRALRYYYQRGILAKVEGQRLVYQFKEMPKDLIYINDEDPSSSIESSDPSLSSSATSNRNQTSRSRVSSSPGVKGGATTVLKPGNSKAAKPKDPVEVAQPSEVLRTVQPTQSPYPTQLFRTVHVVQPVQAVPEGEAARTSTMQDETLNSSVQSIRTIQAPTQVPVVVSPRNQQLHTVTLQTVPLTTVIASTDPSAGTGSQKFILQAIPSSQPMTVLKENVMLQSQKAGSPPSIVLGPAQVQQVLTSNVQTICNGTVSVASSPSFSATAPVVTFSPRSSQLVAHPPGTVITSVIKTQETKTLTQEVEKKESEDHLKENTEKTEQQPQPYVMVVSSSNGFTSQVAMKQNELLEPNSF
A further test deals with T5, EHF (Homo sapiens, UniProt Q9NZC4 1-300).
T5 sequence: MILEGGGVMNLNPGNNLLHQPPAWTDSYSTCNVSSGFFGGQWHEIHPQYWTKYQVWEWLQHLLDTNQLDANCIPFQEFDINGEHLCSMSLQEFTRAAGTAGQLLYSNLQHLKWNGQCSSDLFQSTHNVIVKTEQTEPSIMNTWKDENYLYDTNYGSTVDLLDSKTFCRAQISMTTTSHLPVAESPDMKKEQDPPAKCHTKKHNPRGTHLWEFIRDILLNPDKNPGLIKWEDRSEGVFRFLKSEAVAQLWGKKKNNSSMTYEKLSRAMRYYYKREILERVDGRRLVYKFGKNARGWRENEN
Conditions: protein: recombinant; tags: N-terminal GST; dsDNA, one strand shown. The method in brief: as §1

The next test addresses SPI1 (Homo sapiens, UniProt P17947 1-270). As to conditions: protein: recombinant; tags: N-terminal GST; dsDNA, one strand shown. The method in brief:
as §1

The next test concerns the target SPIB (Homo sapiens, UniProt Q01892 1-262). Conditions: protein: recombinant; tags: N-terminal GST; dsDNA, one strand shown. The method in brief:
as §1

In another test the target is T6, ELK3 (Homo sapiens, UniProt P41970 1-407).
T6 sequence: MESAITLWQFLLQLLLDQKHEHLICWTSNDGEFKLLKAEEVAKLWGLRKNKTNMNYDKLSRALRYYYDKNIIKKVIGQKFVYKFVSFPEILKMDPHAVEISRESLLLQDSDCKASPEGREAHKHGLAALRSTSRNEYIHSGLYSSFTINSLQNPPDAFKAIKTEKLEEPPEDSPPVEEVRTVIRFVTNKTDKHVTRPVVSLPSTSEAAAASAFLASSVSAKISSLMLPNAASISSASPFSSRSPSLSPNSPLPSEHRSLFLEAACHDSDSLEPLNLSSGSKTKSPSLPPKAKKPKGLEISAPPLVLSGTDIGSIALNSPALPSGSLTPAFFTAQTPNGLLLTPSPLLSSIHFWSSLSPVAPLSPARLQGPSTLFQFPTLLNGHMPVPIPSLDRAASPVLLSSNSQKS
As to conditions: protein: recombinant; tags: N-terminal GST; dsDNA, one strand shown. The method in brief: as §1

For another test, the target named is T7, FEV (Homo sapiens, UniProt Q99581 1-238).
T7 sequence: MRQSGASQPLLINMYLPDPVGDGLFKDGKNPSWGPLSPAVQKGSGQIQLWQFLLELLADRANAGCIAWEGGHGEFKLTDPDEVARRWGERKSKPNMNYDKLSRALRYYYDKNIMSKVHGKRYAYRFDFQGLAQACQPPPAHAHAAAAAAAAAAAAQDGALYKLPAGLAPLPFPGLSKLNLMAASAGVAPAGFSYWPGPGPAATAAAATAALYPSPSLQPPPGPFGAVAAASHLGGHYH
Conditions: protein: recombinant; tags: N-terminal GST; dsDNA, one strand shown. The method in brief:
as §1

The target of another test is ETV5 (Homo sapiens, UniProt P41161 1-510). Conditions: protein: recombinant; tags: N-terminal GST; dsDNA, one strand shown. The method in brief:
as §1

The target of another test is HSF1 (Homo sapiens, UniProt Q00613 1-529). Conditions: protein: recombinant; tags: N-terminal GST; chain copies: 3; dsDNA, one strand shown. The method in brief:
as §1

A further test has as its target T8, SPIC (Homo sapiens, UniProt Q8N5J4 1-248).
T8 sequence: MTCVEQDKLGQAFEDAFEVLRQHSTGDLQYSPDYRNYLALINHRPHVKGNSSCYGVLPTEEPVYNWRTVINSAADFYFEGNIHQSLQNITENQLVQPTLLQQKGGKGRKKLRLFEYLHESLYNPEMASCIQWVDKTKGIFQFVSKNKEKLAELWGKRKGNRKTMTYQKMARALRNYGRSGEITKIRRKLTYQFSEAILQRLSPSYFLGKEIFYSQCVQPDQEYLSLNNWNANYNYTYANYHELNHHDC
Conditions: protein: recombinant; tags: N-terminal GST; dsDNA, one strand shown. The method in brief: as §1

The target in the next test is ELF4 (Homo sapiens, UniProt Q99607 1-663). Conditions: protein: recombinant; tags: N-terminal GST; dsDNA, one strand shown. The method in brief: as §1
ELF4, sequence (Q99607 whole entry): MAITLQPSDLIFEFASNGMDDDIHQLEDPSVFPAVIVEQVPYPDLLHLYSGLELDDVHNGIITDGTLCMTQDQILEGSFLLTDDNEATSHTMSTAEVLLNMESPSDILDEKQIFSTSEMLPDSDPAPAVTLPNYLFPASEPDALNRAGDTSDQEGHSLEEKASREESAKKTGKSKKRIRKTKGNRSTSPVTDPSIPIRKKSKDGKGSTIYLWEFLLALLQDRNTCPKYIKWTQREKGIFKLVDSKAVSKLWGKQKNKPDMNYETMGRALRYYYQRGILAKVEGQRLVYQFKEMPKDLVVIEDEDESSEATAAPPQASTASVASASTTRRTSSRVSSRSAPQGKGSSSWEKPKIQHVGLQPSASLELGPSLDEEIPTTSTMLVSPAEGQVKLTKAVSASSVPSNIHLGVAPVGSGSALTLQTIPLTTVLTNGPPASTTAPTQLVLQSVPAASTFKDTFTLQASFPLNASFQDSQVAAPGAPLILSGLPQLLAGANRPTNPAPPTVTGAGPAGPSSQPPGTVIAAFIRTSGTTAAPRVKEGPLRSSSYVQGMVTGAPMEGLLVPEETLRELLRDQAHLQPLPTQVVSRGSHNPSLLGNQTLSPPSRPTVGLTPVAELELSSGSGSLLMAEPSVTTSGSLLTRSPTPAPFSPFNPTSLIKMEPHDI
The target of the next test is T9, ELK4 (Homo sapiens, UniProt P28324-2 1-405).
T9 sequence: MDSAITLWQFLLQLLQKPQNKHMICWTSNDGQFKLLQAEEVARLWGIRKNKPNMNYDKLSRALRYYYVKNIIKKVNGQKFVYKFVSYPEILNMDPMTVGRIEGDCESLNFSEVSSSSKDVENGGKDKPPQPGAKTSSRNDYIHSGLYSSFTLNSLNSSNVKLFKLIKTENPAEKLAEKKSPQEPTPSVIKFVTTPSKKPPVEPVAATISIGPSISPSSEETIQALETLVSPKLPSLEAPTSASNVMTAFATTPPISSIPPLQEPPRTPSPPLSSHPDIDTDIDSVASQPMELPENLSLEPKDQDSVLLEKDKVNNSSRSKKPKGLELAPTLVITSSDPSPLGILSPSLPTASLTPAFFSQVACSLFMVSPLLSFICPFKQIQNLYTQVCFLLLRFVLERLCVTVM
As to conditions: protein: recombinant; tags: N-terminal GST; dsDNA, one strand shown. The method in brief:
as §1

A further test concerns the target T10, ETV2 (Homo sapiens, UniProt O00321 1-342).
T10 sequence: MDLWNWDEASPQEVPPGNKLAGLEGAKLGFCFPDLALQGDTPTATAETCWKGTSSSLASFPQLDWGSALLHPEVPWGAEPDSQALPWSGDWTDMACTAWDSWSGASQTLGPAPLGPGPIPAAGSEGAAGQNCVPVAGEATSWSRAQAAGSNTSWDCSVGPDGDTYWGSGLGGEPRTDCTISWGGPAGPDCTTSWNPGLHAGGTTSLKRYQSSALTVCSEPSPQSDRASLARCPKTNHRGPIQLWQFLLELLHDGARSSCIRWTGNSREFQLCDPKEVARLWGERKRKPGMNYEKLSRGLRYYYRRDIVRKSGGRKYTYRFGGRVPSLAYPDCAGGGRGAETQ
As to conditions: protein: recombinant; tags: N-terminal GST; dsDNA, one strand shown. The method in brief: as §1

The target of the next test is T11, ELF3 (Homo sapiens, UniProt P78545 1-371).
T11 sequence: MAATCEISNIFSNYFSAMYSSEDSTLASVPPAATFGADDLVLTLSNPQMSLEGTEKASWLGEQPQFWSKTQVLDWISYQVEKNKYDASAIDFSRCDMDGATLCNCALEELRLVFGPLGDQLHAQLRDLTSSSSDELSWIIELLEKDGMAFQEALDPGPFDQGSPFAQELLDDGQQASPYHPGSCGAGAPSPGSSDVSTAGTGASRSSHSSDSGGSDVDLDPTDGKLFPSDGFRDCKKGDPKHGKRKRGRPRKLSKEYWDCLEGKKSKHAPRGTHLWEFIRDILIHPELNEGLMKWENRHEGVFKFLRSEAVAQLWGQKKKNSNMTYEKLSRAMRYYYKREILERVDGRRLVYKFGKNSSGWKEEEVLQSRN
As to conditions: protein: recombinant; tags: N-terminal GST; dsDNA, one strand shown. The method in brief: as §1

The next test addresses CRX (Homo sapiens, UniProt O43186 1-299). As to conditions: protein: recombinant; tags: N-terminal GST; dsDNA, one strand shown. The method in brief:
as §1

The next test deals with ETV1 (Homo sapiens, UniProt P50549 1-477). Conditions: protein: recombinant; tags: N-terminal GST; dsDNA, one strand shown. The method in brief:
as §1

ETV1, sequence (P50549 whole entry): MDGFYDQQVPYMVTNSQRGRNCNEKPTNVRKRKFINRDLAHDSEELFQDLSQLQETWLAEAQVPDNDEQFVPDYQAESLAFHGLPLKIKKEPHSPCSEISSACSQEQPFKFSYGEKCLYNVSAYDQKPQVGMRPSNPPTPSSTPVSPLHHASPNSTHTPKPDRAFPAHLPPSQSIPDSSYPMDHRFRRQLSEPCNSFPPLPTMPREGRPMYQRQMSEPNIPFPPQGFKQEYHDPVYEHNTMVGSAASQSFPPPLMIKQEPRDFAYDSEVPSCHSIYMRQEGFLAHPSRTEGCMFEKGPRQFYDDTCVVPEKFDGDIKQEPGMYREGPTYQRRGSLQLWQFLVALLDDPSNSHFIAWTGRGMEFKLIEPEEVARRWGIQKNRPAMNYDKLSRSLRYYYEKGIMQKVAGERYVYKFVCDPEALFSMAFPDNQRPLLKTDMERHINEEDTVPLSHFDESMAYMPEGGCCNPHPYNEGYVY
ETV5, sequence (P41161 whole entry): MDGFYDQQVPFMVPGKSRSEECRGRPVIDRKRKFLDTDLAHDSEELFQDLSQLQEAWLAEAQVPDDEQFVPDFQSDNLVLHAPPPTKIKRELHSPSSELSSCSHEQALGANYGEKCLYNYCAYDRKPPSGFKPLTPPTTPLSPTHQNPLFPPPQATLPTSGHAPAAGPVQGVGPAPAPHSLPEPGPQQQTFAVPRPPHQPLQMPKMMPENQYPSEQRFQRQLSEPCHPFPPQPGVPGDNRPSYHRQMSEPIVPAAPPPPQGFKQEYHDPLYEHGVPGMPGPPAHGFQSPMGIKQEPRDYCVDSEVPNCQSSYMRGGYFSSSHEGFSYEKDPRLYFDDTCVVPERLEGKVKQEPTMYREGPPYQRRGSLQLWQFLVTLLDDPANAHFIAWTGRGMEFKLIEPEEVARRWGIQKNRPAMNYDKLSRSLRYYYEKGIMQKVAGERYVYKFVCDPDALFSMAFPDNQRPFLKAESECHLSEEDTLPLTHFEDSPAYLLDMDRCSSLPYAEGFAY
SPIB, sequence (Q01892 whole entry): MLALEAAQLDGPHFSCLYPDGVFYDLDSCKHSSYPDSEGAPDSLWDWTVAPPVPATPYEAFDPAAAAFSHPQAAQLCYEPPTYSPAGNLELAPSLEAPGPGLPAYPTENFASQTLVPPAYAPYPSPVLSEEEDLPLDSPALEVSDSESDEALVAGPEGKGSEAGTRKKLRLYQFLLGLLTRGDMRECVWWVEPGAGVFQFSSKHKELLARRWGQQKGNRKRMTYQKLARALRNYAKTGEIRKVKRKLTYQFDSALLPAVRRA
CRX, sequence (O43186 whole entry): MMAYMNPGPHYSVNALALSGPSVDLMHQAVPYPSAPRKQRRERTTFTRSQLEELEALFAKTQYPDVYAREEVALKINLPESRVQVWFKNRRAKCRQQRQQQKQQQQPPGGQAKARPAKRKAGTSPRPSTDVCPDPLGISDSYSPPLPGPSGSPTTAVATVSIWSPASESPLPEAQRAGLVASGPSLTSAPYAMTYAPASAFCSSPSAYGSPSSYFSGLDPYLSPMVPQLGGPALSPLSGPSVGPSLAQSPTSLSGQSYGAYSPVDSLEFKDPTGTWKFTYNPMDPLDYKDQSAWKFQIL
HSF1, sequence (Q00613 whole entry): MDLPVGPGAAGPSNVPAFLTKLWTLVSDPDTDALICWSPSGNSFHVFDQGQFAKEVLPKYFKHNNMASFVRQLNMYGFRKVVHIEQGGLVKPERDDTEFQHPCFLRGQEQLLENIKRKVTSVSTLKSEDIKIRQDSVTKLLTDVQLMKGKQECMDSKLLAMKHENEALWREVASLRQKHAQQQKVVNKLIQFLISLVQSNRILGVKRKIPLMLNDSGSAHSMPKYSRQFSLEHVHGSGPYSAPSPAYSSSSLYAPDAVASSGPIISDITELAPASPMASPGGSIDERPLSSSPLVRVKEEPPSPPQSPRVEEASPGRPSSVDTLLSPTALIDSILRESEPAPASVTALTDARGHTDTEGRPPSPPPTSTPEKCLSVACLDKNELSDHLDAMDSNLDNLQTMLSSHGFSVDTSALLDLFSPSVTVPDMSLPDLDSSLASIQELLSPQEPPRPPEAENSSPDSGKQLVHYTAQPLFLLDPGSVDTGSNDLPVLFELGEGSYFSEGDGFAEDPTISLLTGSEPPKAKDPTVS

For the sequence CCCTTT, the binding signal is 1.47 fold enrichment (6-mer frequency, TF over GST control) with FLI1; 1.36 fold enrichment (6-mer frequency, TF over GST control) in the test with ELK1; 1.51 fold enrichment (6-mer frequency, TF over GST control) with GABPA; 1.45 fold enrichment (6-mer frequency, TF over GST control) in the test with ERG; 1.36 fold enrichment (6-mer frequency, TF over GST control) with ELF1; 1.35 fold enrichment (6-mer frequency, TF over GST control) in the test with EHF. In addition, the binding signal is 1.96 fold enrichment (6-mer frequency, TF over GST control) in the test with SPI1; 1.49 fold enrichment (6-mer frequency, TF over GST control) with SPIB; 1.43 fold enrichment (6-mer frequency, TF over GST control) with ELK3; 1.46 fold enrichment (6-mer frequency, TF over GST control) with FEV; 1.45 fold enrichment (6-mer frequency, TF over GST control) in the test with ETV5; 1.25 fold enrichment (6-mer frequency, TF over GST control) with HSF1. Further, the binding signal with SPIC was 1.34 fold enrichment (6-mer frequency, TF over GST control); with ELF4, 1.49 fold enrichment (6-mer frequency, TF over GST control); with ELK4, 1.34 fold enrichment (6-mer frequency, TF over GST control); with ETV2, 1.33 fold enrichment (6-mer frequency, TF over GST control); in the test with ELF3, 1.68 fold enrichment (6-mer frequency, TF over GST control); with CRX, 1.35 fold enrichment (6-mer frequency, TF over GST control). The binding signal with ETV1 is 1.4 fold enrichment (6-mer frequency, TF over GST control).
